Screening results deposited in PubChem by National Center for Advancing Translational Sciences (NCATS).
FEN1 inhibitor: inhibitors of human flap endonuclease 1; AID 588795; Potency, µM (series often up to 114 µM), for the others: at the highest dose activity change, negative = inhibition, usual class: inhibitors; P39748; Recombinant FEN1 flap cleavage, fluorescence, 15 min; 0.35% of 390,000 active; also: nearly all actives have a fitted effect of over 65% in size
Target sequence (P39748 whole entry, looked up): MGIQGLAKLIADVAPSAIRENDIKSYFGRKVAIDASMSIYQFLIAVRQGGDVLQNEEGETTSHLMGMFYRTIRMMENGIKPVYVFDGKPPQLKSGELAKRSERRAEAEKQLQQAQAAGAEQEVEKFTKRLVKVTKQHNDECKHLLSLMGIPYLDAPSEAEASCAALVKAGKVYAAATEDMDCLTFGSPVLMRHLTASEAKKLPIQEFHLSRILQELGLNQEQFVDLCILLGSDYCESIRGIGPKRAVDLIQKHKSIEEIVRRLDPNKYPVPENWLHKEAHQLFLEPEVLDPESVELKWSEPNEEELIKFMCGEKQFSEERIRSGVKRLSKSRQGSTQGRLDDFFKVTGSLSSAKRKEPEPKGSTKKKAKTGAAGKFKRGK
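Enzyme 10 nM, 15 min RT preincubation with compound; start with substrate 50 nM final; reads at 0 and 15 min; qHTS titration, four-parameter Hill fit.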
PGK inhibitor: T. brucei PGK inhibition | PGK/GAPDH coupled, Kinase-Glo luminescence, 60 min | Potency, µM (highest dose often 57.5 µM), inactives show top-dose activity change, negative = inhibition, most hits filed as inhibitors | 0.043% of 380,000 active; also: nearly all actives have a fitted effect of over 60% in size
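Recombinant glycosomal PGK reaction used 1,3-bisphosphoglycerate generated in-well by GAPDH (100nM final) in 100mM TEA pH 7.6, 5mM MgCl2, 0.01% Tween-20. After 60 minutes at room temperature, ATP was read by Kinase-Glo Plus luminescence end-point.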
Chronic BCR inh: blocks chronic active B-cell receptor signaling | ABC-DLBCL IkBa-CBG/CBR reporter, luminescence ratio, 4 h | Potency, µM (highest dose often 46.1 µM), inactives show top-dose activity change, negative = inhibition, most hits filed as inhibitors | 0.05% of 340,000 active; active = well fitted inhibition curve with a large enough effect in the signal ratio, with a control signal flat, not every such curve was filed as active; inconclusive = small, poorly fitted or top-dose-only effect, or effect the other way, or a change in a side signal; the % refers to the signal ratio;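 also: plate controls were basal doxycycline-induced cells for no effect and cells given 10 µM MG132 for full effect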
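Doxycycline induced both beetle luciferases in TMD8 lymphoma cells; IKK-driven degradation limits the IkappaBalpha-fused green signal, while red luminescence normalises for cell number and nonspecific effects. Compounds tested up to 46 uM, 4 hrs.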
Anesthetic bind: binds horse apoferritin like a general anesthetic; apoferritin/1-aminoanthracene competitive binding, fluorescence; 0.074% of 350,000 active; Potency, µM (titrated, usually from 77.5 µM), for the others: at the top dose activity change, negative = displacement, hits mostly inhibitors; P02791; also: nearly all actives have a fitted effect of over 20% in size
Target sequence (P02791 2-175 limits assumed): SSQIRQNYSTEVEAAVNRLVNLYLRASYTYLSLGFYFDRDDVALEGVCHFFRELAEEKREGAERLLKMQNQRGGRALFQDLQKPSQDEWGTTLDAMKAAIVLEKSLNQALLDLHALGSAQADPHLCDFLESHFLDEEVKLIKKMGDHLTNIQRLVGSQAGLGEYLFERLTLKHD
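10 uM apoferritin + 50% sat. 1-AMA, PBS; cpd 10 min RT; Ex380/Em535 endpoint; normalized to free probe vs complex; 4-param Hill fit; propofol titration as pos. ctrl.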
B2AR arrestin: beta2AR (human) beta-arrestin recruitment activity; P07550; beta-arrestin recruitment to beta2AR, cell-based reporter; Potency, µM (series often up to 46.1 µM), without a hit: at the highest dose activation, most hits filed as activators; 0.02% of 330,000 active; AID 492947;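 also: 0% = DMSO controls and full agonism = EC100 isoproterenol or metaproterenol; nearly all actives have a fitted effect of over 65% in size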
Pin1 inh: blocks the human prolyl isomerase Pin1. Potency, µM (series often up to 115 µM), without a hit: at the top dose activity, negative = inhibition, most hits filed as inhibitors. 0.009% of 390,000 active. Q13526. Pin1 FP peptide displacement, HiFluor488, 10 min; active = well fitted inhibition curve with a large enough effect in the polarisation, with a control signal flat, not every such curve was filed as active; inconclusive = small, poorly fitted or top-dose-only effect, or effect the other way, or a change in a side signal; inactive = no such curve, though single readings can be large or run the other way; the % refers to the polarisation
Target sequence (Q13526 whole entry, looked up): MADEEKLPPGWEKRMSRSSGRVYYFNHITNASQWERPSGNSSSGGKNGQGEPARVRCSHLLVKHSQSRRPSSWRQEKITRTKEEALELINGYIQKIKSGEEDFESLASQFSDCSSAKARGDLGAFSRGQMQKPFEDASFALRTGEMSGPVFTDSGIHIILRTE
The depositor's hits bear a star; i = inactive; ? = inconclusive; . = not tested or not shown; [ ] = dose if it differs, or a comment. Rows were chosen to be rich in hits. Some 0.45% of all compounds tested hit in one or more screens of this group. Unless noted, calls follow the shape of the dose curve; as a rule, active = well fitted curve in the direction sought with a large enough effect; inconclusive = small, poorly fitted or top-dose-only effect, or another doubt; inactive = no such curve, though single readings can be large; an effect the other way counts as inactive or inconclusive. Unless noted, % is scaled to controls: 0 for no effect and ±100 for the full control effect; potency is read from the fitted curve at half-maximal effect.

SMILES	FEN1 inhibitor	PGK inhibitor	Chronic BCR inh	Anesthetic bind	B2AR arrestin	Pin1 inh
CCOC(=O)c1c(NC(C)=O)sc2c(OCC(O)CN(CC)CC)c(Br)ccc12 (stereo not given)	22.4µM*	-11.3%	4.7%	-10.1%	-0.1%	8.1%
O=C(CSCCO)Nc1ccc(C2CCCCC2)cc1	-10.9%	-5.2%	-16.6%	7.08µM*	-0.5%	0.6%
C#CCCCO/N=C1/C[C@@H](O)[C@@H](O)[C@@H]2[C@@H]3C(=O)N(Cc4ccccc4)C(=O)[C@H]3CC[C@@H]12	.	.	.	-10.6%[15.3 µM]	.	.
COc1cc(NC(=O)c2cnc(N)s2)cc(C(=O)Nc2cccc(C(F)(F)F)c2)c1	56.2µM*	?	?	-21.0%	-0.5%	-0.5%
CCc1ccc(N=C2NC(=O)/C(=C/c3cc(OC)c(OC)c(OC)c3)S2)cc1	15.2%	-11.4%	-14.5%	?	-0.3%	6.3%
O=C(CCO)c1ccc(O)cc1	22.4µM*	?	-14.0%	-6.4%	-0.3%	?
CCN1CCN(C(c2ccc(C(F)(F)F)cc2)c2ccc3cccnc3c2O)CC1 (stereo not given)	-18.2%	4.6%	-15.7%	?	4.1%	-1.4%
C=CC(=O)N1C/C(=C/c2ccc(F)cc2)C(=O)/C(=C\c2ccc(F)cc2)C1	-17.7%	10µM*	.	.	.	?
Oc1cc2cc(-c3csc(-c4ccc(F)cc4)n3)cc3c2n1CCC3	-0.9%	.	.	.	.	.
Cc1ccc([S+](=O)([O-])Nc2nn3c(=O)c4ccccc4nc3s2)cc1C	.	.	.	.	.	0.3%
Cc1cc(OC(C)C)c2c(-c3ccccc3)cc(=O)oc2c1	-7.1%	-3.1%	?	17.8µM*	0.5%	0.6%
CCC1CCCCN1S(=O)(=O)c1ccc(C(=O)N(CCCN(C)C)c2nc3cc4c(cc3s2)OCO4)cc1 (stereo not given)	?	1.8%	?	56.2µM*	-0.5%	-9.8%
O=C(CCC(=O)c1ccc(Cl)cc1)OCC(=O)c1ccccc1	7.4%	-4.0%	10.4%	12.6µM*	-0.2%	3.4%
NC(N)=NCCC[C@H](NC(=O)CNC(=O)c1ccccc1)C(=O)Nc1cc(C(F)(F)F)ccc1Cl	.	.	.	.	.	3.0%
CCCCCCCCCC[n+]1ccc(/C=C/c2c(C)[nH]c3ccccc23)c2ccccc21	44.7µM*	.	.	.	.	.
CS(=O)(=O)c1ccc(C(=O)Nc2nc(-c3ccco3)c(-c3ccco3)s2)cc1	56.2µM*	-2.2%	29.1%	.	-0.6%	.
O=C(N/N=C/c1ccc(O)c(Br)c1)c1cc2c(ccc3ccccc32)o1	14.8%	7.6%	?	-1.4%	-0.2%	13.8%
COc1ccc(C2Nc3ccccc3C(=O)N2Cc2ccccc2)cc1OCc1ccc(NC(C)=O)cc1 (stereo not given)	.	.	.	.	.	24.0%
Cn1c(N=Nc2ccc(N3CCOCC3)cc2)[n+](C)c2ccccc21	56.2µM*	?	-13.2%	?	-0.1%	-2.9%
Nc1nc2ncn(COCCO)c2c(=O)[nH]1	-4.8%	.	.	.	.	.
Cc1ccc(C)c(NC(=S)NNC(=O)c2csc3c2CCC(C)C3)c1 (stereo not given)	-0.3%	-20.3%	0.0%	28.2µM*	-0.3%	2.4%
CCCCNC(=O)Cn1nc(-c2ccc(C)cc2)ccc1=O	4.9%	i	1.6%	?	0.3%	-2.4%
COc1cc(/C=C(\C#N)c2nc3ccc(C)cc3[nH]2)c([N+](=O)[O-])cc1OC	-8.0%	1.6%	2.7%	?	-0.5%	11.5%
O=C(O)C(O)c1ccco1 (stereo not given)	?	14.1µM*	-3.3%	6.5%	-0.4%	?
O=C(Cc1nnc(CNC(=O)c2ccccc2)s1)Nc1ccc(C(F)(F)F)cc1Cl	.	.	.	.	.	4.5%
SMILES	FEN1 inhibitor	PGK inhibitor	Chronic BCR inh	Anesthetic bind	B2AR arrestin	Pin1 inh
CCCNC(=O)Cn1sc2nc(C)cc(C)c2c1=O	50.1µM*	1.6%	10.7%	-5.2%	-0.7%	0.7%
CCN(CC)c1ccc(/C=C/C2=C3C=CC=CC3NC=C2)cc1 (stereo not given)	15.8µM*	.	.	.	.	.
O=C(CNC(=O)c1ccc2cc[nH]c2c1)OC(C(=O)Nc1cc(C(F)(F)F)ccc1Cl)c1ccccc1 (stereo not given)	.	.	.	.	.	9.6%
C#CCN(Cc1ccc(OC)cc1)S(=O)(=O)C=C	-20.4%	.	.	.	.	.
Cc1ccc(S(=O)(=O)C/N=C(/NC(=S)N(c2ccccc2)c2ccccc2)c2ccccc2)cc1	10.2%	-4.6%	15.8%	14.1µM*	0.0%	-17.9%
Cc1ccccc1NC(=O)CSc1nnc(-c2ccco2)c(-c2ccco2)n1	56.2µM*	-16.1%	-0.4%	-9.7%	12.0%	.
CC(=O)NC1C(=O)N(CCN2CCOCC2)c2ccc(C)cc21 (stereo not given)	?	20µM*	-15.8%	-9.2%	0.0%	50.1µM*
O=C(COC(=O)CNC(=O)c1ccccc1)Nc1cc(C(F)(F)F)ccc1Cl	.	.	.	.	.	0.9%
c1cc2nc(C34CC5CC(CC(C5)C3)C4)[nH]c2cn1	-8.1%	-3.0%	-0.8%	-4.3%	-0.7%	-8.6%
N#Cc1c(-c2ccco2)nc(SCC(=O)Nc2cccc(Cl)c2)[nH]c1=O	-4.4%	-8.1%	14.4%	-20.1%	0.0%	-13.1%
CC/C(C)=N\NC(=O)CNC(=O)c1ccc(Cl)cc1Cl	3.4%	-5.4%	12.6µM*	?	0.0%	-4.3%
CC1(C)CC(=O)c2c(noc2-c2ccccc2)C1	-5.4%	-2.3%	14.7%	10µM*	-0.7%	-4.2%
O/C=c1\ccc2cccc3nc(C(F)(F)F)nc1c23	79.4µM*	-11.7%	4.4%	-4.0%	0.3%	.
CC(C)(C)C1=CC(=O)C(=O)C(C(C)(C)C)=C1	70.8µM*	.	?	0.9%	5.2%	-2.6%
Fc1ccccc1-c1ccc(/C=N/Nc2nc3ccccc3[nH]2)o1	-18.7%	-18.3%	23.1µM*	-6.2%	0.2%	0.1%
CCc1nn2c(=O)cc(NC3CNC3)nc2s1	.	.	.	.	.	40.3%
COc1cc(NS(=O)(=O)c2ccc(NC(=S)NC(=O)/C=C/c3ccc(OC)c(OC)c3)cc2)ncn1	44.7µM*	?	-6.6%	-13.6%	0.2%	14.0%
CCCCN1C(=O)C(NC(C)=O)c2cc(Br)ccc21 (stereo not given)	-14.9%	-4.8%	?	-12.1%	-1.0%	-1.2%
CCCNS(=O)(=O)c1cccc(C(=O)OCc2cc(=O)oc3cc(OC)ccc23)c1	1.8%	-7.9%	12.6µM*	?	0.3%	30.9%
N#Cc1c(SCC(=O)Nc2ccc(Cl)cc2Cl)sc2c(O)cc(=O)[nH]c12	-2.6%	-16.3%	4.1%	-14.3%	0.3%	8.4%
O=C(COC(=O)CC12CC3CC(CC(C3)C1)C2)Nc1ncc(Cl)cc1Cl	-19.7%	-9.2%	22.5%	20µM*	-0.1%	-1.7%
CCc1ccc(S(=O)(=O)/N=C2/C=C(Sc3ncn[nH]3)C(=O)c3ccccc32)cc1	79.4µM*	?	?	-2.2%	-0.9%	42.6µM*
CCn1cnc2c(Nc3ccc(Cc4cccnc4)cc3)nc(C#N)nc21	.	.	.	.	.	0.7%
Cc1cc[n+](CCC2CCCCC2)c2ccccc12	2.6%	.	.	.	.	.
